FECH block: blocks human mitochondrial ferrochelatase activity | P22830 | purified FECH, Ni-mesoporphyrin absorbance 550 nm | calls only at 10 µM (by protocol) | 20,000 compounds, 3.3% hits | AID 1671448;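 active means enzyme reaction rate more than 3 SD below the solvent-only control wells on the same plate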;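 further: lower slope than DMSO wells means FECH inhibition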
Target sequence (P22830 whole entry, looked up): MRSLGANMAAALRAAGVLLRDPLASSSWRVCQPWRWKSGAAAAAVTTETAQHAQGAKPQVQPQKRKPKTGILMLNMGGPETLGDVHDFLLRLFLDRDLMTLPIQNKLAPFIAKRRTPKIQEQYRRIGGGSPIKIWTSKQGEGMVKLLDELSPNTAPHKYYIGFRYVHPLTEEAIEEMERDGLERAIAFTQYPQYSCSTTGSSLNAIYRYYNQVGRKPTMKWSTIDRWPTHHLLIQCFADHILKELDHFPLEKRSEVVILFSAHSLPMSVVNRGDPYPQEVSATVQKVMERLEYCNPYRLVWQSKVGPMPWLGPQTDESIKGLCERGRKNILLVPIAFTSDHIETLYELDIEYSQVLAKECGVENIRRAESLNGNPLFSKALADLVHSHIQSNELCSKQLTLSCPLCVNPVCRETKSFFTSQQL
* hit, by the source's call; i = inactive; + = active, no number. This excerpt belongs to a sample that is enriched for hits.

SMILES	FECH block
CCN(CC)c1ccc(C(=O)N2CCCN(C)C3(CCN(C)CC3)C2)cc1	i
CCCc1cc(=O)n2[nH]c(CNc3cccc(C(F)(F)F)c3)nc2n1	+
CCC(=O)Nc1nc2n(n1)C(c1c(F)cccc1Cl)C=C(c1ccc(C)cc1)N2 (stereo not drawn)	i
COc1ccc(CN2CCCN(Cc3ccccc3Cl)S2(=O)=O)cc1	i
CCn1c(C2CCN(Cc3c(C)nn(C)c3N3CCOCC3)CC2)n[nH]c1=O	i
CN1CCCN(c2ncccc2CNC(=O)C(O)c2ccc(F)cc2)CC1 (stereo not drawn)	i
CCN(CC)C(=O)[C@@H]1C[C@H](N)CN1C(=O)Cc1ccc(SC)cc1	i
O=C(CN1CCCN(Cc2ccc(Cl)cc2)S1(=O)=O)Nc1ccc(F)c(Cl)c1	i
CC(C)Cn1c(CNS(C)(=O)=O)nc2cccnc21	+
O=C(CN1CCCN(Cc2ccccc2Cl)S1(=O)=O)Nc1ccc(F)c(Cl)c1	+
CCc1cc(Sc2ccccc2NC(=O)Cc2cccc(OC)c2)n2nc(C)nc2n1	i
O=C1CCCc2cc(S(=O)(=O)N3CCCC3C(=O)NC3CC3)ccc2N1 (stereo not drawn)	i
O=C(c1cc(=O)c2ccccc2[nH]1)N(Cc1ccccn1)CC1CCCO1 (stereo not drawn)	i
CCC(C)NC(=O)c1ccc(Cn2c(=O)c3cc(OC)c(OC)cc3n(CC(N)=O)c2=O)cc1 (stereo not drawn)	i
CCCNC(=O)c1nc[nH]c1C(=O)NCc1ccccc1	i
CCN(CC)C(=O)N1CCOC(c2ccc(Cl)c(Cl)c2)C1 (stereo not drawn)	i
O=C(CC1CCN(S(=O)(=O)c2ccccc2)CC1)NCCCN1CCC(Cc2ccccc2)CC1	i
Cc1ccc(F)c(OCc2nc(Cc3ccccc3F)no2)c1F	i
Oc1cc(-c2cccc(Cl)c2)cc2c1OCCN(CCCc1cccnc1)C2	i
COc1ccccc1C(=O)Nc1cccc(OCc2cc(=O)n3ccc(C)cc3n2)c1	+
CCCN(c1nc2nc(C)cc(C)n2n1)S(=O)(=O)c1ccc(C)cc1	+
CCc1c(C)nc2ncnn2c1Sc1ccc(NC(=O)Nc2ccccc2Br)cc1	i
Cc1cc(N2CCCCC2)nc(N2CCN(S(=O)(=O)c3ccccc3)CC2)n1	i
COc1ccc(Cn2c(CNC(=O)c3ccccc3OC)nc3cccnc32)cc1	i
CC(C)c1ccc2c(c1)-c1ccccc1S(=O)(=O)N2CC(=O)NC(C)c1ccccc1 (stereo not drawn)	+
SMILES	FECH block
Cc1ccc(-c2ccnc(NCC3(Cn4cccn4)CC3)n2)c(C)n1	i
Cc1ccc(N2C(=O)CCS2(=O)=O)cc1S(=O)(=O)N1CCN(c2ccccn2)CC1	i
CN1CC(=O)N(CC(=O)Nc2ccc(F)c(Cl)c2)c2ccccc2C1=O	+
O=C(Nc1nc2n(n1)C(c1ccc(Cl)cc1)C=C(c1ccc(Cl)cc1)N2)c1cccnc1 (stereo not drawn)	+
Cc1ccc(CNC(=O)c2[nH]cnc2C(=O)NC2CCCCC2)o1	i
Cc1ccc(C2=CC(c3ccc(Cl)cc3)n3nc(NC(=O)c4ccccc4F)nc3N2)cc1 (stereo not drawn)	i
CCCc1c(C)nc2nc(-c3ccco3)[nH]n2c1=O	i
CCn1ncnc1C(C)NC(=O)c1ccc(CN2CCCCC2)cc1 (stereo not drawn)	i
Cc1ccc(S(=O)(=O)N(Cc2nc3nc(C)cc(C)n3n2)c2ccccc2)cc1	i
Cc1ccc(S(=O)(=O)NCc2nc3cccnc3n2CC(C)C)cc1Cl	i
CC(CCc1ccccc1)NC(=O)CN1c2ccc(F)cc2-c2ccccc2S1(=O)=O (stereo not drawn)	+
Cc1cc(-c2c(-c3ccccc3)ncn2CCN(C)S(C)(=O)=O)n[nH]1	i
CC(C)Cc1ccc(S(=O)(=O)NCc2nc3cccnc3n2C)cc1	i
Cc1ccccc1CN1CCN(CC(=O)Nc2cc(Cl)ccc2C)S1(=O)=O	i
CCOC(=O)Cn1c(=O)n(-c2ccc(C)c(C)c2)c2nc(-c3ccc(SC)cc3)nc(C(N)=O)c21	i
COc1ccc(CNC(=O)c2cc3n(n2)CC(C)(C(=O)NCc2ccc(F)cc2)N(C)C3=O)c(OC)c1 (stereo not drawn)	i
Cc1ccccc1NC(=O)N1CCC(n2cnc3cccnc32)CC1	i
COc1ccccc1CN(Cc1cccnc1)C(=O)c1sc(C)nc1C	i
CCc1nc2nc(C)c(NC(=O)Nc3cccc(F)c3)c(=O)n2[nH]1	i
Cc1cccc2cc(CO)c(N3CCC(CO)(Cc4ccccc4)CC3)nc12	i
COCCNc1nc(Nc2cccc(OC)c2)c2cnn(-c3ccccc3)c2n1	i
CCc1c(C)nc2ncnn2c1Sc1ccccc1NC(=O)c1ccccc1C	i
O=c1c2c(nc3nc(CNc4cccc(C(F)(F)F)c4)[nH]n13)CCC2	+
Cc1cccc(NC(=O)N2CCC(n3cnc4cccnc43)CC2)c1	i
Cc1ccc(CNC(=O)C2(C)Cn3nc(C(=O)N4CCN(C)CC4)cc3C(=O)N2C)cc1 (stereo not drawn)	i
SMILES	FECH block
Cc1ccc(-c2cc(C(=O)Nc3ccc(S(N)(=O)=O)cc3)no2)cc1	i
CCOc1ccccc1NCc1nc2nc(C)c(Cc3ccc(Cl)cc3)c(=O)n2[nH]1	+
O=C(NCC1CCCCO1)c1cc(COc2c(F)cccc2F)on1 (stereo not drawn)	i
COc1ccccc1CNc1nc2nc(CNc3cccc(C(F)(F)F)c3)cc(=O)n2[nH]1	i
CCCOC1CCCN(Cc2ccc(O)c(O)c2)C1 (stereo not drawn)	i
COc1ccc(NC(=O)CC(=O)N2CCN(C)C3(CCN(C)CC3)C2)cc1	+
CCc1c(C)nc2ncnn2c1Sc1ccc(NC(=O)C2CC2)cc1	i
CC(C)C1CN(c2cc(N)ncn2)CCCN1CC1CC1 (stereo not drawn)	i
COc1ccc(C(=O)Nc2nc3n(n2)C(c2c(F)cccc2Cl)C=C(c2ccccc2)N3)cc1 (stereo not drawn)	i
Cc1cccnc1NCCNC(=O)c1cccc2ccnn12	i
Cc1ccccc1-c1nc2nc(CNc3ccccc3)cc(=O)n2[nH]1	+
CCOC(=O)c1c(NC(=O)c2ccc(N3C(=O)CCC3=O)cc2)sc2c1CCN(C(C)C)C2	+
O=S(=O)(c1ccc(F)cc1)N1CCN(c2cc(-c3ccc(F)cc3)ncn2)CC1	i
O=c1cc(CNc2ccc(Br)cc2)nc2nc(NCc3ccccc3)[nH]n12	i
Cc1cc(C)cc(NC(=O)CN2CCN(Cc3ccc(F)cc3Cl)S2(=O)=O)c1	i
CCCNC(=O)c1[nH]cnc1C(=O)NC1CCCC1	i
CC(C)CN(CC(C)C)c1ncc(NS(=O)(=O)c2ccc(F)cc2)cc1C(=O)O	i
CCc1ccccc1-c1c(-c2ccccc2)ncn1CCC(=O)OC	i
CCC1=C(c2ccc(OC)cc2)S(=O)(=O)N(CC(=O)NCc2cccc(Br)c2)C1=O	i
